{"source": "PubChem BioAssay (Tox21)", "note": "Records with an inconclusive call do not appear. Calls of active or inactive are those of the source. The call rests on the fitted dose curve; in most records, active means well fitted activation curve with a large enough effect in the signal ratio in the repeat runs (not every such curve was filed as active); inconclusive means weak or mixed curves, or effect the other way; inactive means flat fitted curve, though single readings scatter; the % refers to the signal ratio. On the % scale 0 is the no-effect control and ±100 the full control effect."}
{"biological_target": "Estrogen receptor beta (Homo sapiens) (UniProt Q92731)", "sequence (Q92731 whole entry, looked up)": "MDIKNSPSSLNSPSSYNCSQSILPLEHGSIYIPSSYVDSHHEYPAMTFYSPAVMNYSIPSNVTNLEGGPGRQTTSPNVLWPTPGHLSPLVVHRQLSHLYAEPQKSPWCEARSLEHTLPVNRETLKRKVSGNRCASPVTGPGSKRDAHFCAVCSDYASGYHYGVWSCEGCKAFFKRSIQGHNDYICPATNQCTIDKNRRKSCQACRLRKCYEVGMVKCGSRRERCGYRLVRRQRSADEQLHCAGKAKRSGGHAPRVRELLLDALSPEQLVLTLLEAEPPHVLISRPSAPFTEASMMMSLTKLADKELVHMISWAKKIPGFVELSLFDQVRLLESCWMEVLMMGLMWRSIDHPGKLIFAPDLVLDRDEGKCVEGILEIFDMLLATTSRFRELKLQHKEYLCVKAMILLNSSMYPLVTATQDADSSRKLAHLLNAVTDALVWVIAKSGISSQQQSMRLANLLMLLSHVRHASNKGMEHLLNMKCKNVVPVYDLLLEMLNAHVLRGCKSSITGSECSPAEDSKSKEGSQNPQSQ", "assay": "qHTS assay to identify small molecule agonists of the estrogen receptor beta (ER-beta) signaling pathway (AID 1259377)", "details": "ER-beta-UAS-bla HEK293T, beta-lactamase FRET ratio, 16 h; series mostly up to 92.4 µM; activation: at the top concentration", "description": "U.S. Tox21 Program National Center for Advancing Translational Sciences [NCATS] NIH Chemical Genomics Center [NCGC] U.S. Environmental Protection Agency [EPA] National Institutes of Environmental Health Sciences [NIEHS] National Toxicology Program [NTP] U.S. Food and Drug Administration [FDA] Tox21 Assay Overview: Estrogen receptor (ER), a nuclear hormone receptor, plays an important role in development, metabolic homeostasis and reproduction. Two subtypes of ER, ER-alpha and ER-beta, have similar expression patterns with some uniqueness in both types. Endocrine disrupting chemicals (EDCs) and their interactions with steroid hormone receptors like ER causes disruption of normal endocrine function. To identify the compounds that activate ER signaling, an ER beta-UAS-bla GripTite cell line (Life technologies, Madison, WI, USA) containing a beta-lactamase reporter gene under the control of an Upstream Activator Sequence (UAS) was used to screen Tox21 10K compound library.\nTox21 Assay Protocol Summary: ER-beta-UAS-bla HEK293T cells were dispensed at 2,000 cells/5 uL of assay medium containing 2% charcoal stripped FBS per well into black wall/clear-bottom 1536-well plates using a Multidrop Combi (ThermoFisher Scientific, Waltham, MA) dispenser. After the assay plates were incubated at a 37C and 5% CO2 for 6 hr, 23 nL of compounds dissolved in DMSO, positive controls or DMSO only was transferred to the assay plate by a Pintool station (Kalypsys, San Diego, CA). The plates were incubated at 37C and 5% CO2 for 16 hr. Then 1 uL of LiveBLAzerTM B/G FRET substrate was added using a BioRAPTR FRD (Flying Reagent Dispenser, Aurora Discovery, San Diego, CA). After the plates were incubated at room temperature for 2 hours, fluorescence intensity was measured by an Envision plate reader (PerkinElmer, Shelton, CT)."}
{"compound": "CCOP(=S)(OCC)Oc1cc(-c2ccccc2)on1", "activation": "-0.889% (inactive)"}
{"compound": "CC(=O)[C@H]1CC[C@H]2[C@@H]3CC[C@H]4C[C@H](O)CC[C@]4(C)[C@H]3C(=O)C[C@]12C", "activation": "-0.657% [at 42.5 µM] (inactive)"}
{"compound": "N#CC(CCc1ccc(Cl)cc1)(Cn1cncn1)c1ccccc1", "note": "(stereo not given)", "activation": "-8.43% (inactive)"}
{"compound": "C=CC1CC=CCC1", "note": "(stereo not given)", "activation": "1.2% (inactive)"}
{"compound": "O=[N+]([O-])c1cc(Cl)c(Cl)c(Cl)c1", "activation": "-0.613% (inactive)"}
{"compound": "C[C@]12CC[C@H]3[C@@H](CC=C4C[C@@H](O)CC[C@@]43C)[C@@H]1CC[C@@H]2O", "activation": "-0.899% [at 42.5 µM] (inactive)"}
{"compound": "CCC/C(=N\\OCC)C1=C(O)CC(CC(C)SCC)CC1=O", "note": "(stereo not given)", "activation": "3.04% (inactive)"}
{"compound": "CNCC(=O)c1ccc(O)c(O)c1", "activation": "5.19% [at 42.5 µM] (inactive)"}
{"compound": "CCOP(=S)(OCC)Oc1ncn(-c2ccccc2)n1", "activation": "-0.133% (inactive)"}
{"compound": "Fc1cc(Br)ccc1CBr", "activation": "-0.704% [at 42.5 µM] (inactive)"}
{"compound": "CNC(=O)Oc1ccccc1C1OCCO1", "activation": "-0.214% (inactive)"}
{"compound": "CC(C)(C)NCC(O)c1cc(Cl)c(N)c(Cl)c1", "note": "(stereo not given)", "activation": "1.23% [at 42.5 µM] (inactive)"}
{"compound": "Cc1ncc2n1-c1ccc(Cl)cc1C(c1ccccc1F)=NC2", "activation": "1.44% [at 42.5 µM] (inactive)"}
{"compound": "Clc1cccc(N2CCNCC2)c1", "activation": "-0.795% [at 42.5 µM] (inactive)"}
{"compound": "COc1cc(OC)nc(NC(=O)NS(=O)(=O)c2ncccc2C(=O)N(C)C)n1", "activation": "2.65% (inactive)"}
{"compound": "CCOC(=O)CP(=O)(OCC)OCC", "activation": "11.5% (inactive)"}
{"compound": "O=C1OC(CCN2CCCCC2)OC1(c1ccccc1)c1ccccc1", "note": "(stereo not given)", "activation": "1.91% [at 42.5 µM] (inactive)"}
{"compound": "CCCCCCI", "activation": "0.881% (inactive)"}
{"compound": "Clc1ccccc1N1CCNCC1", "activation": "0.785% [at 42.5 µM] (inactive)"}
{"compound": "CCCCC(=O)Cl", "activation": "-0.932% (inactive)"}
{"compound": "O=C(N[C@H]1CN2CCC1CC2)c1cc2ccoc2cn1", "activation": "5.17% (inactive)"}
{"compound": "CCOC(=O)C1(c2ccccc2)CCN(CCc2ccc(N)cc2)CC1", "activation": "1.21% [at 42.5 µM] (inactive)"}
{"compound": "N#CCBr", "activation": "-3.12% (inactive)"}
{"compound": "N#Cc1c(Cl)cccc1Cl", "activation": "3.98% (inactive)"}
{"compound": "COC(=O)c1c(C(F)F)nc(C(F)(F)F)c(C2=NCCS2)c1CC(C)C", "activation": "-1.17% (inactive)"}
{"compound": "CC(C(O)c1ccccc1)N(C)C/C=C/c1ccccc1", "note": "(stereo not given)", "activation": "2.26% [at 42.5 µM] (inactive)"}
{"compound": "OCCSCSCCO", "activation": "-2.22% (inactive)"}
{"compound": "c1cc2c(c(N3CCNCC3)c1)OCCO2", "activation": "0.234% [at 42.5 µM] (inactive)"}
{"compound": "O=CNC(N1CCN(C(NC=O)C(Cl)(Cl)Cl)CC1)C(Cl)(Cl)Cl", "note": "(stereo not given)", "activation": "0.0518% (inactive)"}
{"compound": "ClC(Cl)(Cl)C(Cl)(Cl)Cl", "activation": "2.15% (inactive)"}
{"compound": "Nc1cc2c3c(c1)C(c1ccccc1)=N[C@@H](NC(=O)c1cccnc1)C(=O)N3CC2", "activation": "-0.207% (inactive)"}
{"compound": "c1ccc(N2CCNCC2)cc1", "activation": "4.69% [at 42.5 µM] (inactive)"}
{"compound": "CC(Cl)(Cl)[N+](=O)[O-]", "activation": "10.8% (inactive)"}
{"compound": "c1cc[c]([Hg][c]2ccccc2)cc1", "activation": "-3.42% (inactive)"}
{"compound": "COC(=O)C(c1ccccc1)C1CCCCN1", "note": "(stereo not given)", "activation": "-0.11% (inactive)"}
{"compound": "O=C(O)C(Br)CBr", "note": "(stereo not given)", "activation": "0.4% (inactive)"}
{"compound": "NC(=S)C(N)=S", "activation": "-1.86% (inactive)"}
{"compound": "N#Cc1ccncc1", "activation": "4.38% (inactive)"}
{"compound": "CCOc1nc(C(Cl)(Cl)Cl)ns1", "activation": "-1.54% (inactive)"}
{"compound": "CS(=O)(=O)c1cc(C(F)(F)F)ccc1C(=O)c1cnoc1C1CC1", "activation": "-1.18% (inactive)"}
